The supplement of paper PMC11732987, “Enantioselective OTUD7B fragment discovery through chemoproteomics screening and high-throughput optimisation” (Communications Chemistry, 2025)

Key:
Test in all cases: log2 ratio of Biotin-Ahx-Ub-VS probe labelling (fragment/DMSO); higher = less target engagement (more negative = stronger competition), active = hit call of the paper (q ≤ 0.05, log2 ratio ≤ -1)
Conditions in all cases: compound concentration: 200 uM; treatment time: 3 h
USP42 = target: T1, USP42 (UniProt Q9H9J4)
T1 sequence (whole entry): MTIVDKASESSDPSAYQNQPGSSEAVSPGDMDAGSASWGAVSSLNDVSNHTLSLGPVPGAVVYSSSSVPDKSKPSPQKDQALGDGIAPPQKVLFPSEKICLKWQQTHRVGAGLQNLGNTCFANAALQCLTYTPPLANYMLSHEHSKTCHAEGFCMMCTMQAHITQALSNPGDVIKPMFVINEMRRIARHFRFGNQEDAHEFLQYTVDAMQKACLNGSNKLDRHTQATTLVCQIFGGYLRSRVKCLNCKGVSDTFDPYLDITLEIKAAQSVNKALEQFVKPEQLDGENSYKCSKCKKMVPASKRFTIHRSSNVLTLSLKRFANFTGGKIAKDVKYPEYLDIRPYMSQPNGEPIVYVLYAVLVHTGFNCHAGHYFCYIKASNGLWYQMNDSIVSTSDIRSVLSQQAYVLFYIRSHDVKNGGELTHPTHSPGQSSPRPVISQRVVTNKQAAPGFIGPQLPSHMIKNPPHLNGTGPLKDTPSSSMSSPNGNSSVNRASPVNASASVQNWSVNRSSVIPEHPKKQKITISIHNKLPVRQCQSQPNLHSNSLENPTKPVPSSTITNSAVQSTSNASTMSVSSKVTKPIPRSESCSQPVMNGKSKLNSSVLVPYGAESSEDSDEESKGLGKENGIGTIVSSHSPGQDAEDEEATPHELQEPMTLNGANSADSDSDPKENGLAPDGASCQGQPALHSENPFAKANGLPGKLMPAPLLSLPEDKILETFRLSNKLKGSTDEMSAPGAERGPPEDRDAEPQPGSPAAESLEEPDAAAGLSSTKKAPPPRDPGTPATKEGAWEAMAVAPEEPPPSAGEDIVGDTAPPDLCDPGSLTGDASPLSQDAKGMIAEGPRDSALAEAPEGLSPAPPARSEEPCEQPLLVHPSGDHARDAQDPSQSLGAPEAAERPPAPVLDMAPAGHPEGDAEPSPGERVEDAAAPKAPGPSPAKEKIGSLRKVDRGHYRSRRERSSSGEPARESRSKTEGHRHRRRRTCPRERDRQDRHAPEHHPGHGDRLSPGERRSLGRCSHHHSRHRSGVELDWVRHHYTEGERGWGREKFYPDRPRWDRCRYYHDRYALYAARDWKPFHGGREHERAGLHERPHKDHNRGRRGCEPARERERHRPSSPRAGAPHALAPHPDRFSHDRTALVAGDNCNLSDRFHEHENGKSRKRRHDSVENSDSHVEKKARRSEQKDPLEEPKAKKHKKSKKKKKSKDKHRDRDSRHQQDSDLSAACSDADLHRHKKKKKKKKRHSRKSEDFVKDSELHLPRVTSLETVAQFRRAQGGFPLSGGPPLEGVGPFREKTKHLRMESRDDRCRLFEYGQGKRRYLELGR
Summary of the method: (§1)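 HEK293T lysate (495 µg per sample, in Tris/CHAPS/IGEPAL buffer with protease inhibitors) was treated in triplicate with fragment at 200 µM or with DMSO for 3 h. It was then treated with Biotin-Ahx-Ub-VS (0.5 µM final) for 1 h. Labelled DUBs were NeutrAvidin-enriched, digested with LysC and trypsin, and run by diaPASEF LC-MS/MS. Spectronaut label-free quantities were global-median-normalised. Values are average log2 ratios fragment/DMSO by unpaired t-test, using proteins with ≥2 unique peptides.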

USP46 = USP46 (UniProt P62068)
Summary of the method: as §1

USP47 = target: T2, USP47 (UniProt Q96K76)
T2 sequence (whole entry): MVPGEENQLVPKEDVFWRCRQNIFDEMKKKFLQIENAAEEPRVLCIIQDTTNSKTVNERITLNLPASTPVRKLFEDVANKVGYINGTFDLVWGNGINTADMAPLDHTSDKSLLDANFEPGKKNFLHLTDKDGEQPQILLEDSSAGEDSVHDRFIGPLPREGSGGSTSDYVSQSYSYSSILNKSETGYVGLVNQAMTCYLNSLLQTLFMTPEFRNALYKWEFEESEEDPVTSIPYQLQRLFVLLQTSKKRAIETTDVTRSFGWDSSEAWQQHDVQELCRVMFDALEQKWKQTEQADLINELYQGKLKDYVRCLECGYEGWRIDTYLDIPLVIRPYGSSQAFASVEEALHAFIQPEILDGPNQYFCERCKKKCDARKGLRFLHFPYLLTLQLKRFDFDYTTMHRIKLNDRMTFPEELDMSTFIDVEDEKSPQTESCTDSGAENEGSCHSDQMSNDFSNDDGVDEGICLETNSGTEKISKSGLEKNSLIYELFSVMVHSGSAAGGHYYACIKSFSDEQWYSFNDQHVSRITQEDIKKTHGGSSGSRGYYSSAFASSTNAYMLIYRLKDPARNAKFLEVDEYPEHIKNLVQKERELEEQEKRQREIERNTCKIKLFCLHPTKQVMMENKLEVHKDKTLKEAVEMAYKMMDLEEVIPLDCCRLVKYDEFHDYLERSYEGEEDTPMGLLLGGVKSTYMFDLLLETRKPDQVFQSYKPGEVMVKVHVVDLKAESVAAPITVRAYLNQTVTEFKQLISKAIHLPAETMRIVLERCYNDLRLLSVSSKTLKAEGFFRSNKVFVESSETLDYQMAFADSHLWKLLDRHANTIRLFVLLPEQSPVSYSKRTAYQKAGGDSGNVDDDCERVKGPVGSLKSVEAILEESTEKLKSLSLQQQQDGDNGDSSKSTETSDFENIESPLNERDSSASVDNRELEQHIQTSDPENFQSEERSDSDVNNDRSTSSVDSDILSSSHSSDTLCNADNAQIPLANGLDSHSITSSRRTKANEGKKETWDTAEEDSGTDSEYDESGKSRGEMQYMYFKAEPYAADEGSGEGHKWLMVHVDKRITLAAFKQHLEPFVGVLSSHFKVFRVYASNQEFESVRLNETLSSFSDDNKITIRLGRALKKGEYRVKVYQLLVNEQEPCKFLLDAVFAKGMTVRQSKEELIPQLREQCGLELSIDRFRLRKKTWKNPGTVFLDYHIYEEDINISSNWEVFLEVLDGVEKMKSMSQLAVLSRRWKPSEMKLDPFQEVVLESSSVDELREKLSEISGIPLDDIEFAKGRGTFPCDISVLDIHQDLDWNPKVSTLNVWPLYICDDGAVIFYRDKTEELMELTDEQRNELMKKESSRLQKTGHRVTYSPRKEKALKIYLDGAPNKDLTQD
Summary of the method: as §1

USP48 = target: T3, USP48 (UniProt Q86UV5)
T3 sequence (whole entry): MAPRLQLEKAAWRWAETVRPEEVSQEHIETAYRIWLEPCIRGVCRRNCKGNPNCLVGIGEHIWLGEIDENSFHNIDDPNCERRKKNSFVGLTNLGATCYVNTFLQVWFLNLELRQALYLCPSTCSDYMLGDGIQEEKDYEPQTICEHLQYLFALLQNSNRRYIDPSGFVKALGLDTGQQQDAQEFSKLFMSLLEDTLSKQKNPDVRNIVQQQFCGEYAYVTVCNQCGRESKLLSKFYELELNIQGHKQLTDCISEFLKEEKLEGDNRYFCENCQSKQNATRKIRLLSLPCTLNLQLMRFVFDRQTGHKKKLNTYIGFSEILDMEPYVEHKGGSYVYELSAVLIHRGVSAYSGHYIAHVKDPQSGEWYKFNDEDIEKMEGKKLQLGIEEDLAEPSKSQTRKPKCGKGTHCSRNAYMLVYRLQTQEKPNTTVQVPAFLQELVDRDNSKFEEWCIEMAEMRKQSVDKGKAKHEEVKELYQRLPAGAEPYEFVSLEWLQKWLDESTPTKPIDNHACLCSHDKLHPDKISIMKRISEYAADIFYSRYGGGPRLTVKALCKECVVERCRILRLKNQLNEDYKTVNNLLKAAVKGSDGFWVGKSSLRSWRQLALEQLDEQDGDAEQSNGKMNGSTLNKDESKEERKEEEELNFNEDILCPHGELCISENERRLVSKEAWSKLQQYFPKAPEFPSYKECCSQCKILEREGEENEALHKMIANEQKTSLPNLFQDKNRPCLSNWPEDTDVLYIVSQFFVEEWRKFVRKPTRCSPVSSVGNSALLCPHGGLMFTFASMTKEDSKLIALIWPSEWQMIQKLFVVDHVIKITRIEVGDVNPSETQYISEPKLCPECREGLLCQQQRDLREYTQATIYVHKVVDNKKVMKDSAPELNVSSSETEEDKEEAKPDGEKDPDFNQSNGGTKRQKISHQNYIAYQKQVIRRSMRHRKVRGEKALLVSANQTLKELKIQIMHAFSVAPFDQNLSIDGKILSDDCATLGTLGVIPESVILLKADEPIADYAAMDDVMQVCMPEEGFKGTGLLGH
Summary of the method: as §1

USP5 = target: T4, USP5 (UniProt P45974)
T4 sequence (whole entry): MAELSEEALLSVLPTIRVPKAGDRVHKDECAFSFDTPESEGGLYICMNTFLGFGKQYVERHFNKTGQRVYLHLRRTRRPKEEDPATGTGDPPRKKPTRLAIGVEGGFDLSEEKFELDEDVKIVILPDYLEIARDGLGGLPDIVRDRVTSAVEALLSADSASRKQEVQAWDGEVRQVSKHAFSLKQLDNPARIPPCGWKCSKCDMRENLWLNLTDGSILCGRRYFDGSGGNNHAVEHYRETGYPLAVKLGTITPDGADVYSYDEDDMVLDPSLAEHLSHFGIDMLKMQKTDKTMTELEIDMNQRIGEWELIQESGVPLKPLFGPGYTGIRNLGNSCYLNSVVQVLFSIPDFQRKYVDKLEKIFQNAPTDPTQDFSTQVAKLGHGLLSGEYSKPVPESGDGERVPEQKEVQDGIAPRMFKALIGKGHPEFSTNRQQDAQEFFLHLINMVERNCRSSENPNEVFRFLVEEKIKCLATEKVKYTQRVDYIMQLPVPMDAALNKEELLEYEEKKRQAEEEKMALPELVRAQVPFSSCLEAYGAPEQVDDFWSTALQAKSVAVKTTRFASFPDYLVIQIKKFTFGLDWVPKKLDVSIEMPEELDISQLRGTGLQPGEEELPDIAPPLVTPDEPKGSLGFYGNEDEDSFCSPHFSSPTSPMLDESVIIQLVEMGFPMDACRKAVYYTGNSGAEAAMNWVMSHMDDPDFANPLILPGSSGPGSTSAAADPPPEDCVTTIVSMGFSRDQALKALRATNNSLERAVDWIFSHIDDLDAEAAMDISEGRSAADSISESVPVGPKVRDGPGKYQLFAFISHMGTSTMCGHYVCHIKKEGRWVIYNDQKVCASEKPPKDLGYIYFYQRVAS
Summary of the method: as §1

USP54 = USP54 (UniProt Q70EL1)
Summary of the method: as §1

USP7 = USP7 (UniProt Q93009)
Summary of the method: as §1

USP8 = target: T5, USP8 (UniProt P40818)
T5 sequence (whole entry): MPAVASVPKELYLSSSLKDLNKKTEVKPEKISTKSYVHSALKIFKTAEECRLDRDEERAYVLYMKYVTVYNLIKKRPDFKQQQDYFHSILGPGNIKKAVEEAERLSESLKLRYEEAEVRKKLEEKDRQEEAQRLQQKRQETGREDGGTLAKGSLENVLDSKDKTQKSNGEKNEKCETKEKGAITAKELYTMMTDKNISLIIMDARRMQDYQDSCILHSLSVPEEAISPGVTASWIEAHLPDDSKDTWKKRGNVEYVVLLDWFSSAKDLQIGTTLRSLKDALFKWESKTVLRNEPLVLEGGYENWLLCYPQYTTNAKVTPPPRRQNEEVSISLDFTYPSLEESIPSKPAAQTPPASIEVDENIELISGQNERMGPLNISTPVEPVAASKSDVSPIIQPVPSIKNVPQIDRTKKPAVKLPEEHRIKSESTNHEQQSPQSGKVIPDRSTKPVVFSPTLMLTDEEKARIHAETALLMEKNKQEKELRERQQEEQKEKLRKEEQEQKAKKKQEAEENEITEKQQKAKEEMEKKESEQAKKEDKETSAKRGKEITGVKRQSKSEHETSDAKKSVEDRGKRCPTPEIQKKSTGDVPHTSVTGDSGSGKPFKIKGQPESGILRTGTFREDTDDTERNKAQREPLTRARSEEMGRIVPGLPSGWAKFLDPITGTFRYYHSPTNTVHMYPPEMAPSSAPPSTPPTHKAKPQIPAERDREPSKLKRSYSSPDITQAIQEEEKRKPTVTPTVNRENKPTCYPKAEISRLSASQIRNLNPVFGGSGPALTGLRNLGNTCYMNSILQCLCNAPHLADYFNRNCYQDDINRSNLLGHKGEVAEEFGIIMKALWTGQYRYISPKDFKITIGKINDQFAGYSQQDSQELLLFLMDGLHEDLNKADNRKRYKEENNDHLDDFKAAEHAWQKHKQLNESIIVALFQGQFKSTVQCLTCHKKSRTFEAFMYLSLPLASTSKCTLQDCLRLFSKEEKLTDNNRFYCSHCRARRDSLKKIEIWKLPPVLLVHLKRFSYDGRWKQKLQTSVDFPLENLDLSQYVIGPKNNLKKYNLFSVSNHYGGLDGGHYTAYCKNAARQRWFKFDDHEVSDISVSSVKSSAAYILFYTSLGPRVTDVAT
Summary of the method: as §1

USP9X = USP9X (UniProt Q93008)
Summary of the method: as §1

UniProt O00487 = target: UniProt O00487
Summary of the method: as §1

Measured: log2 ratio of Biotin-Ahx-Ub-VS probe labelling

Chain of USP46 (P62068 whole entry): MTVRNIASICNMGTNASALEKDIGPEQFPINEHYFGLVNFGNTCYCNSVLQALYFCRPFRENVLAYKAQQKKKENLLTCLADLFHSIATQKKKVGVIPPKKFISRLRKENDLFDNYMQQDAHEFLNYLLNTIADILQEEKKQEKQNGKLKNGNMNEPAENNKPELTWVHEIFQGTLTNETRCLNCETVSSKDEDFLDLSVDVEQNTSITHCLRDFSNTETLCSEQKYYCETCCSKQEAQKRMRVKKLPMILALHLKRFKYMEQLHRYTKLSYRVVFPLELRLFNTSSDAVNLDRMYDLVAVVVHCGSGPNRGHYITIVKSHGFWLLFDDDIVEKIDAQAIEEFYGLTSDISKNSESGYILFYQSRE
Chain of USP9X (Q93008 whole entry): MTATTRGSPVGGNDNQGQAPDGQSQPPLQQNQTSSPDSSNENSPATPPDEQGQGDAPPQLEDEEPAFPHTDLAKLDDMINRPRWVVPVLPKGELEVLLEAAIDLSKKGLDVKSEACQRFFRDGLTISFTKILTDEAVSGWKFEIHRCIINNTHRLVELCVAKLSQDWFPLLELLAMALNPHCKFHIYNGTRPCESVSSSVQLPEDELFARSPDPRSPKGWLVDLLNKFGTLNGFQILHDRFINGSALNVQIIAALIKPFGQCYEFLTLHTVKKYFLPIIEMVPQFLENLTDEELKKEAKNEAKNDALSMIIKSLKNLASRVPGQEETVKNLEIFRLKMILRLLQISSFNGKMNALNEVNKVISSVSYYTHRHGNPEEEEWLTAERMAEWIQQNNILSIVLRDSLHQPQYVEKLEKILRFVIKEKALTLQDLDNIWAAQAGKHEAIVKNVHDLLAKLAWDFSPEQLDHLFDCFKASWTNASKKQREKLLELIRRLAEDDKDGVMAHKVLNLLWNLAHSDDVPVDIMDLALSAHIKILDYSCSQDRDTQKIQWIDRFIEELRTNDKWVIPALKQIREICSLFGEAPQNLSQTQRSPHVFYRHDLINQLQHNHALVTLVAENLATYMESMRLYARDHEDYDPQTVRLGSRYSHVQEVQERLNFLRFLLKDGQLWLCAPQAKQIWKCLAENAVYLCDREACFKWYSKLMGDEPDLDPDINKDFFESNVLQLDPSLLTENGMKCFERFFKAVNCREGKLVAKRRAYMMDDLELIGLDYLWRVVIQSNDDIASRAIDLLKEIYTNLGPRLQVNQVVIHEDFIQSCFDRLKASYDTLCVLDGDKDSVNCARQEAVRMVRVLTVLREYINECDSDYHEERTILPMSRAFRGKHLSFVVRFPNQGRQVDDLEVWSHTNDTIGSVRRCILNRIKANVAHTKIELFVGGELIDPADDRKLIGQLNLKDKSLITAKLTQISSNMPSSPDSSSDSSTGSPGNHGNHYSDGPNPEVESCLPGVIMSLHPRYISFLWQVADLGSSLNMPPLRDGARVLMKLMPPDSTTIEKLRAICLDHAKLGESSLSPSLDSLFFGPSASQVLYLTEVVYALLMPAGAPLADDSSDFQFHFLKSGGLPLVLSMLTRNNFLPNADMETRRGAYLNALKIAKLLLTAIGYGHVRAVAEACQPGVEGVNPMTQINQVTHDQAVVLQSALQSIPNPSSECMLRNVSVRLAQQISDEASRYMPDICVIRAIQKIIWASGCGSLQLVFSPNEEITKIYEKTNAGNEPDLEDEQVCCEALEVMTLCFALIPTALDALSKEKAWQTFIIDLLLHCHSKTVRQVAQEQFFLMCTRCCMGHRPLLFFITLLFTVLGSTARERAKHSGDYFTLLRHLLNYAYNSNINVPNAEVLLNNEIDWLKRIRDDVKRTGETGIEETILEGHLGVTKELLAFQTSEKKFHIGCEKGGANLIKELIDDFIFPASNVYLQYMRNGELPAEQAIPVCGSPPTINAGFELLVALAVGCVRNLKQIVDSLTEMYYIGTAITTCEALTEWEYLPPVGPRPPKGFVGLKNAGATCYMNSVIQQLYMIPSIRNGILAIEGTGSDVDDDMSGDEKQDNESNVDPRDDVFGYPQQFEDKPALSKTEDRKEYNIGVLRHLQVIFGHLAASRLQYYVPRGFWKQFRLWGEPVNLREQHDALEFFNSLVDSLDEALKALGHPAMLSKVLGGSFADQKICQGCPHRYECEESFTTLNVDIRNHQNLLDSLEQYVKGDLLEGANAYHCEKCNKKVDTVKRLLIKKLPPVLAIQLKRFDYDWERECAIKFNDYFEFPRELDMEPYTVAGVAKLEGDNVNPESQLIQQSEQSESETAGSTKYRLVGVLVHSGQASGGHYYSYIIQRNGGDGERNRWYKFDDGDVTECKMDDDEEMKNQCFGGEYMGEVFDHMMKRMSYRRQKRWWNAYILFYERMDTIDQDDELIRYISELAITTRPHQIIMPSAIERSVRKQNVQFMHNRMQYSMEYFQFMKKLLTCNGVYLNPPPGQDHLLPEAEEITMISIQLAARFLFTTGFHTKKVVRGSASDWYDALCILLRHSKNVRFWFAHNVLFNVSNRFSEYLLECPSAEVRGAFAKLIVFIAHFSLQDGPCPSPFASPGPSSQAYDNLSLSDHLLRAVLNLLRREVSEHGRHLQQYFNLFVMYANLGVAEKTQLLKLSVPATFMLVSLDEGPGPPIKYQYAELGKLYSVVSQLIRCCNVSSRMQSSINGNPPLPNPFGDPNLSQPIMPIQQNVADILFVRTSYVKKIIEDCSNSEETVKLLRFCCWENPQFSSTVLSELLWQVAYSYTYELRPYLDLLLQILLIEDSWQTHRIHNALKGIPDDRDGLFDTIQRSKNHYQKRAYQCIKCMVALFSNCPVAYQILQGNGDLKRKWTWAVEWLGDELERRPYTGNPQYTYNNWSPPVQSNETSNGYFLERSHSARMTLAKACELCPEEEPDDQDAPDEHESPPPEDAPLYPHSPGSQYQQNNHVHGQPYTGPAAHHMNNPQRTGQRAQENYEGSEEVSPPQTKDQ
Chain of USP54 (Q70EL1 whole entry): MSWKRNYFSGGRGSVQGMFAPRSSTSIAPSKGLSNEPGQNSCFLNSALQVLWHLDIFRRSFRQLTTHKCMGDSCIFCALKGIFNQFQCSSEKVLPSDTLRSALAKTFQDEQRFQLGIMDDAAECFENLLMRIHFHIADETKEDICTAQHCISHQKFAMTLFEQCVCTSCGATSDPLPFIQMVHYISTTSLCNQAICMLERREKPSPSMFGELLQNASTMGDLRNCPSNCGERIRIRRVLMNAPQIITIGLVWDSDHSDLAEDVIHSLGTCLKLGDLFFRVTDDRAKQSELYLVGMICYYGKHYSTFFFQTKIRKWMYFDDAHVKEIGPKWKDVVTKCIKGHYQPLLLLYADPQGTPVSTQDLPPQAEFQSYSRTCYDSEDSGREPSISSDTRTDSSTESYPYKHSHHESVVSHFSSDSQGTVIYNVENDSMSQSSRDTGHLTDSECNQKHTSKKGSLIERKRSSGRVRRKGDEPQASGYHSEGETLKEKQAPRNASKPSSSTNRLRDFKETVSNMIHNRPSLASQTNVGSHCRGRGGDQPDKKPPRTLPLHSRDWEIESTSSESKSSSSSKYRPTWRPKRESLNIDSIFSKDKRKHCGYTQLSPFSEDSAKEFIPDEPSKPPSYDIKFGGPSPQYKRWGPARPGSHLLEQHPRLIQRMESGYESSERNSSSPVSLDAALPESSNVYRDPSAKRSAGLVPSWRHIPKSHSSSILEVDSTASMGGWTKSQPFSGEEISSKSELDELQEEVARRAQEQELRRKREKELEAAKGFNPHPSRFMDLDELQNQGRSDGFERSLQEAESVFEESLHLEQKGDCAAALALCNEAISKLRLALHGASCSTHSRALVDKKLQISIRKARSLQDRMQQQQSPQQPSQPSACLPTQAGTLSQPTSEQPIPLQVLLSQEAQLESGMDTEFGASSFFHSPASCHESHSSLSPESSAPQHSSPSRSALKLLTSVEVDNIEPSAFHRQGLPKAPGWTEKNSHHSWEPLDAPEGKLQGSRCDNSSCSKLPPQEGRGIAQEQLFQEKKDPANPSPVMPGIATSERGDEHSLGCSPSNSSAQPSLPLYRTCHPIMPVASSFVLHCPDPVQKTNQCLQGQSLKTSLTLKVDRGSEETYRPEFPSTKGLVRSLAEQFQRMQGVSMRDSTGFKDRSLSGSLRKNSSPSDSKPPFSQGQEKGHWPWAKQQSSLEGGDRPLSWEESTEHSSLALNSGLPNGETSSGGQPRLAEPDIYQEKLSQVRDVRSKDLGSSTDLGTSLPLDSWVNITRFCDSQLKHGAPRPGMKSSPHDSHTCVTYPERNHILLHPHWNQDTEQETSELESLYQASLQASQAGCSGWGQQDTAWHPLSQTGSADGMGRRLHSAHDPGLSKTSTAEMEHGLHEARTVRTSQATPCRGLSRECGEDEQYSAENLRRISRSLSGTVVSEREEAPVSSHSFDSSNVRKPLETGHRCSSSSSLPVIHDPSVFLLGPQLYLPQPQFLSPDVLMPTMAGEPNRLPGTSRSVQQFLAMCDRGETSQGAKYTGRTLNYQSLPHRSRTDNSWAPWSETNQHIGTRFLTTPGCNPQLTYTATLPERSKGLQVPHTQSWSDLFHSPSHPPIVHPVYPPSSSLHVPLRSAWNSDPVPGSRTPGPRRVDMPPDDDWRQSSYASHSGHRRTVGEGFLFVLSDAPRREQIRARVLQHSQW
Chain of UniProt O00487 (O00487 whole entry): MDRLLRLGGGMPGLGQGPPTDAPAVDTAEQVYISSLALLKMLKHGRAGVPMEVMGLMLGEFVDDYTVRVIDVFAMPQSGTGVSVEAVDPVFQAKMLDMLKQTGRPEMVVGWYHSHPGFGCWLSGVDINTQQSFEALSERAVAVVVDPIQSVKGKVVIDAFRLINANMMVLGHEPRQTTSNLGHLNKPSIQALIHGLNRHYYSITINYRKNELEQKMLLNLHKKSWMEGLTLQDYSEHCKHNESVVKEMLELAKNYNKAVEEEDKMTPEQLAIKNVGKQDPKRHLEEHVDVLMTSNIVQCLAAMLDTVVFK

O=C(CCl)N1CCC2(CCC(O)CC2)CC1
inactive: USP42 0.175 | USP46 0.0165 | USP47 -0.0514 | USP48 -0.0801 | USP5 0.218 | USP54 0.833 | USP7 -0.00495 | USP8 -0.382 | USP9X -0.156 | UniProt O00487 0.0439
